Screening results: PubChem BioAssay, National Center for Advancing Translational Sciences (NCATS)
NS1 inh – blocks influenza NS1 protein function. Potency, µM (highest dose often 46.1 µM), inactives show top-dose activity, positive = more growth. actives 0.4% (n = 270,000). AID 2326; also: potency is read from the fitted curve at half-maximal effect; actives are rising curves; nearly all actives have a fitted effect of over 50% in size
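A cell-based growth assay was used: compounds that relieve NS1-induced slow growth of budding yeast raise OD600. Assay medium was yeast nitrogen base with ammonium sulphate and -URA supplement, pH 6.0, with 2% galactose.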
Cycloheximide cs – counter-screen for Shiga toxin inhibitors: cycloheximide protein synthesis inhibition; max response, %; AID 2314; cell reporter, cycloheximide protein synthesis inhibition counterscreen; actives 12% (n = 300,000); in the data active = max response mostly above about 13%, no sharp cut-off; inactive = mostly below about 14%; also: read at 38.3 µM for the half of the compounds with a filed dose; 0% is about no effect
SARS PLpro yeast – inhibitors of SARS-CoV papain-like protease in yeast; Potency, µM (top dose mostly 32.9 µM), without a hit: top-dose activity, positive = growth rescue, usual class: activators; actives 0.19% (n = 330,000); AID 485353; S. cerevisiae expressing SARS-CoV PLpro, growth rescue; also: potency is read from the fitted curve at half-maximal effect; 0% is about no effect; nearly all actives have a fitted effect of over 55% in size
Shiga inhibitor – Shiga toxin inhibition; Vero cells, Shiga toxin protein synthesis inhibition reporter; inhibition, % at 38.7 µM; actives 9.2% (n = 290,000); AID 2315; in the data active = inhibition mostly above about 28%, no sharp cut-off; inactive = mostly below about 43%; also: 0% is about no effect
Starred values were filed as active, the others as inactive; u = inconclusive; x = no result given; + = active, no number. This is a sample that favours compounds with a hit; in the whole collection about 12% have one here. Unless noted, calls follow the shape of the full dose curve.

SMILES | NS1 inh | Cycloheximide cs | SARS PLpro yeast | Shiga inhibitor
CC(CC(=O)OCC(=O)NC1CCS(=O)(=O)C1)c1ccccc1 (centres undefined) | x | x | 1% | x
c1ccc(NC2=NCCCS2)cc1 | 5% | -1 | 0% | -1
C#CCOCCOCCOCCNc1nc(N2CCN(C(=O)[C@H](CCCCN)n3cc(CN)nn3)CC2)nc(N2CCN(C(=O)[C@H](CCCN=C(N)N)n3cc(C(N)[C@H](C)CC)nn3)CC2)n1 (some centres undefined) | x | x | 5% | x
CS(=O)(=O)Nc1ccc(C2=NN(S(C)(=O)=O)C(c3ccc4c(c3)OCO4)C2)cc1 (centres undefined) | 7% | 30* | -3% | 85*
Cc1cccc(C)c1NC(=O)CN(C)C(=O)c1ccc(NS(=O)(=O)c2ccc3[nH]c(=O)[nH]c3c2)cc1 | x | x | -1% | x
CCOC(=O)CSc1nc2cc(C)ccc2cc1C#N | -10% | 41* | 2% | 100*
Cc1c(C#N)c(O)[nH]c(=O)c1N=Nc1ccc(Br)cc1C(=O)O | 5% | -1 | 3% | -5
Brc1cccc2sc(N3CCCC3)nc12 | x | 34* | -3% | 89
N#CCCn1cc(C(=O)N2CCCCC2)c(-c2ccc([N+](=O)[O-])cc2)n1 | 0% | -4 | -1% | -17
Cc1cc(C(=O)Nc2ccc(F)c(Cl)c2)on1 | 3% | 19* | -3% | 6
Cc1ccc(N=C2NC(=O)/C(=C/c3cccn3C)S2)cc1 | 1% | 37* | -1% | 79*
COC(=O)c1cn(Cc2ccccn2)c(=O)c2ccccc12 | 1% | 5 | 0% | -12
COc1ccc(NC(=O)C=C(C)C)cc1Cl | -53% | 29* | x | 102*
COc1ccccc1C1C=C(c2ccccc2)Nc2nnnn21 (centres undefined) | -2% | 17 | 3% | 165*
COc1ccc(CNC(=O)C/C(C)=N/NC(=O)c2ccc(OC)cc2OC)cc1 | -2% | 14 | 0% | 47*
CC(NC(=O)c1cc(-c2ccncc2)nc2ccc(Br)cc12)C1CCCO1 (centres undefined) | -20% | -2 | 3% | -10
O=C(CCc1ccc(S(=O)(=O)N2CCOCC2)cc1)OCc1nc2ccccc2s1 | -73% | 73* | -9% | 109*
CCC(C)N(C(=O)c1csnn1)C(C(=O)NC1CCCC1)c1c(F)cccc1Cl (centres undefined) | 8% | -3 | 10% | -5
CCOc1ccc(C)cc1S(=O)(=O)n1ccc(C)n1 | -36% | -1 | -10% | -13
C/C(CC(=O)Nc1cc(C)ccn1)=N\NC(=O)c1cccc(C)c1O | -58% | 26* | -9% | 69*
Cn1cc(Br)c(C(=O)N2CCCCCC2)n1 | 6% | -1 | 3% | 18
NC(=O)N/N=C/c1cn(-c2ccccc2)nc1-c1cccs1 | x | 36* | -2% | 51*
CC(=O)c1ccc(N(C(=O)CNC(=O)c2ccco2)C(C(=O)NC2CCCC2)c2ccncc2)cc1 (centres undefined) | -25% | -2 | 1% | -6
COc1ccc(/C=N/NC(=O)C2C3CCCCC32)cc1OC (centres undefined) | x | 13 | -2% | 6
CCc1ccc(N2C(=O)NC(=O)/C(=C\c3cccn3CCOc3ccc(C(C)C)cc3)C2=O)cc1 | 9% | 73* | 10% | +
SMILES | NS1 inh | Cycloheximide cs | SARS PLpro yeast | Shiga inhibitor
c1cc(-c2cnn3cc(-c4ccc(OCCN5CCCCC5)cc4)cnc23)ccn1 | x | 40* | x | 27*
O=C(CNC(=O)c1ccc(-c2ccccc2)cc1)OCc1ccc(Br)cc1 | 1% | 39* | 9% | 68*
COc1cc(/C=C(\C#N)C(=O)Nc2cccc(C(=O)O)c2)ccc1OCc1ccc(C)cc1 | -1% | 26* | -2% | 74*
Cc1ccc(OC(F)F)c(NC(=O)Nc2ccc3c(c2)OCO3)c1 | 23% | -4 | -2% | -10
COc1ccccc1C1=NOC(CN2C(=O)c3ccccc3S2(=O)=O)C1 (centres undefined) | -2% | 53* | 0% | 146*
CCOc1cc(/C=C(/NC(C)=O)C(=O)O)cc(Cl)c1OCc1cccc(Br)c1 | 11% | 1 | 0% | -4
CCc1cccc2sc(NC(=O)C3CC3)nc12 | -21% | 1 | -7% | 19
CCN(CC)c1ccc(/C=N/NC(=O)CN2CCCc3ccccc32)cc1 | 16% | 1 | -12% | -11
CCCc1cc(=O)n2[nH]c(C)nc2n1 | -3% | -5 | 1% | 19
COC(=O)c1cnn(-c2ccc(C(=O)Nc3cccc(C(C)=O)c3)cc2)c1N | x | x | -4% | x
CCCCn1c(O)c(N=Nc2ccccn2)c2ccccc21 | -18% | 7 | -60% | 8
C=CCSc1nnc2c(n1)OC(C)=Nc1ccc(Br)cc1-2 | -2% | -3 | 0% | 22
Cn1c(CNc2ccc(Br)cc2)nc2ccccc21 | -44% | 40* | -4% | 114*
O=C(Cn1c(=O)oc2ccccc21)Nc1ccc2c(c1)OCCO2 | -6% | 18* | 4% | 13
CCc1ccc(CCC(=O)Nc2ccc(C)c(C)c2)o1 | -61% | 40* | -28% | 58*
Cc1ccc(N=c2c([N+](=O)[O-])nn(-c3ccc4c(c3)OCCO4)n2O)cc1F | x | 33* | 0% | 141*
Cc1ccc(NC2c3ccccc3C(=O)N2CCN2CCOCC2)cc1 (centres undefined) | 6% | 4 | 1% | 4
CCC(=O)Nc1cccc(C(=O)/C=C/c2cccs2)c1 | -81% | 37* | -5% | 85*
COc1cc(C(=O)OCC(=O)NC2CCCCC2)cc(OC)c1OC | x | x | 2% | x
O=C(CNC(=O)c1ccc(Cl)cc1)c1ccc(Cl)cc1 | 0% | 16* | 0% | 52*
O=C(CNC(=O)c1ccc(F)cc1)c1ccc(Cl)cc1 | -13% | 46* | 4% | 69*
CC(C)=NNc1nc(-c2ccc([N+](=O)[O-])cc2)cs1 | 11% | 22* | -3% | 18*
CCOC(=O)C1CCCN(CCC(=O)Nc2ccc(Br)c(C)c2)C1 (centres undefined) | 12% | -1 | -12% | -1
CCC1C(=O)N=C(SCC(=O)Nc2ccc(C)cc2)N(c2ccccc2)C1=O (centres undefined) | 18% | -2 | 0% | -5
Cc1cccc(/C(N)=N/OC(=O)c2cccc3ccccc23)c1 | -100% | 21* | -22% | 59*
C/C(CC(=O)Nc1ccccn1)=N\NC(=O)c1ccccc1O | -47% | 52* | u | 68*
CCOC(=O)C(=O)c1c(C)cc2ccccn12 | x | 23* | -5% | 47*
Cn1c(SCc2ccc(C#N)cc2Cl)nc2ccccc21 | -12% | 40* | -13% | 125
COc1ccc(CNC(=O)c2noc3c2CCCC3)cc1 | -8% | 28* | 11% | 114*
